Test results: PubChem BioAssay AID449768 (Vanderbilt High Throughput Screening Facility, 2010)
About 1,400 (1.3%) of roughly 110,000 compounds were called active. The sample holds actives, similar compounds and a random draw of the others, so the mix is not that of the screen. Values without a mark were called inactive.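 How the source made its calls: active means Z score or B-score, a plate-position-corrected score, falls beyond the plate's 99.7% confidence bounds, in either direction; inactive means both scores lie inside the 99.7% bounds.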

The compounds below were run against Sodium-dependent dopamine transporter (Homo sapiens) (UniProt Q01959) (assay: changed hDAT dopamine uptake under cocaine IC80, either direction, primary screen, cocaine antagonist project, cell-based, LLC-PK1 hDAT, [14C]-dopamine uptake, MLSMR (AID 449768;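 further: scored against the spread of the other compound wells on the same plate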)). Conditions: LLC-PK1 hDAT cells, [14C]-dopamine uptake with cocaine IC80; at 10 µM; actives deviate in either direction.
Chain of Sodium-dependent dopamine transporter (Homo sapiens) (Q01959 whole entry, looked up): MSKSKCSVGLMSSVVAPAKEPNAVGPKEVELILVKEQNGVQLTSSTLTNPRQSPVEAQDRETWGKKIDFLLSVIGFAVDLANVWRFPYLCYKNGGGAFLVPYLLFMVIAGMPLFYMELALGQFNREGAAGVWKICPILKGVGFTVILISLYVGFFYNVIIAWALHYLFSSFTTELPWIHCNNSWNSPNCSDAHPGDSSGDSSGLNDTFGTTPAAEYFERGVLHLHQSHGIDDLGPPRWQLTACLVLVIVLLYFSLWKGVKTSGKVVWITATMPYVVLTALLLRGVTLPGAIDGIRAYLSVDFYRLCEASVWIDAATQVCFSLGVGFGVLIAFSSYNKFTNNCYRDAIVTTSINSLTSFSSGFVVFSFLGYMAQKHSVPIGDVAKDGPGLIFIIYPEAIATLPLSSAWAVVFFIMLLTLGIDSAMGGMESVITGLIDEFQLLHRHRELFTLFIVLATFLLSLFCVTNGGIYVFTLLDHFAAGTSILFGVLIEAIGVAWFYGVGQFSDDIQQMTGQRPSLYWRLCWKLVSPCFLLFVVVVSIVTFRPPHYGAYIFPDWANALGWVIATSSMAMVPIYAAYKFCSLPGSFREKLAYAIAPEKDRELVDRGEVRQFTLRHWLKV
Compound `CCOC(=O)C1=C(C)NC(C)=C(C(=O)OCC)C1c1ccccn1` has a B-score of -1.62.
`CC[C@H](C)[C@@H](C(=O)N1CCNCC1)n1cc([C@@H](N)Cc2ccc(O)cc2)nn1` was tested, and the B-score was 0.00778.
Work on `Cc1cn(C)c(=O)n(C)c1=O` yielded a B-score of -1.72.
In the case of `COC(=O)[C@H](Cc1ccccc1)NC(=O)Nc1ccc(S(N)(=O)=O)cc1`, the B-score is reported as 0.0225.
`CCOC(=O)c1c(C2CC2)csc1NC(=O)CSCc1c(C)noc1C` gave a B-score of 0.395.
In the case of `c1ccc(-c2[nH]ncc2-c2nc3ccccc3[nH]2)cc1`, the B-score is reported as 0.018.
Compound `C#Cc1ccc([C@@H]2C=C(C(=O)O)O[C@H](OCCCCO)C2)cc1` has a B-score of -0.622.
`CCCC[C@@H]1CN=C(N)N1CCc1cccc(F)c1` gave a B-score of -0.00752.
With `Cc1c(C(=O)CN2CCOCC2)[nH]c2ccccc12` the B-score was -1.19.
`C=C1C2C[C@H](O)C(C)(C)[C@@]2(O)[C@H](O)C[C@]23C[C@@](C)(O)[C@H](CC[C@H]12)[C@H]3O` (some centres undefined) was tested, and the B-score was -0.371.
`COCC(=O)Nc1nnc(COc2ccccc2)s1` was tested, and the B-score was -0.411.
`Cc1cccc(NC(=O)c2sc3nc4c(c(-c5ccco5)c3c2N)CCC4)c1` was tested, and the B-score was -8.82 (active).
Work on `CCOC(=O)c1cc2ccccc2nc1C` yielded a B-score of 0.593.
`Cc1cc(C)cc(OCC(=O)Nc2nc3ccc([N+](=O)[O-])cc3s2)c1` was tested, and the B-score was 0.303.
`NC(=O)[C@H]1CC2(CC(c3cccc(NC(=O)[C@H]4CCC(=O)N4)c3)=NO2)CN1C(=O)c1ccccc1C(=O)c1ccccc1` (some centres undefined) gave a B-score of -0.797.
With `CCCCN1C(N)=NC[C@@H]1CC1CCCCC1` the B-score was -1.39.
`CC(=O)Nc1nonc1-c1nc2ccccc2n1Cc1ccccn1` was tested, and the B-score was 3.49 (active).
For `Cc1ccc(/C=N/NC(=O)C(NC(=O)c2ccccc2)c2n[nH]c(=O)c3ccccc23)cc1` (centres undefined), the B-score was 5.41 (active).
In the case of `COC(=O)Nc1c(C)n(C)n(-c2ccccc2)c1=O`, the B-score is reported as 0.348.
For `C=CCC1(C(=O)N(C)Cc2ccccc2)CCN(C(=O)OC(C)(C)C)CC1`, the B-score was 1.32.
`C=C1CCN([C@@H](Cc2ccccc2)C(=O)N2CCOCC2)S(=O)(=O)c2ccccc21` was tested, and the B-score was -0.0232.
`Cc1ccc(S(=O)(=O)Oc2ccc(/C=N/NC(=O)c3c(Cl)cnn3C)cc2)cc1` was tested, and the B-score was -7.83 (active).
In the case of `CC(=O)c1ccc(NC(=O)N[C@@H](Cc2ccccc2)C(=O)O)cc1`, the B-score is reported as 3.14 (active).
For `Cc1nc(SCC(=O)Nc2cc(C)on2)c2c(C)c(C)sc2n1`, the B-score was 0.457.
For `Cc1ccc(-n2c(C)cc(/C=C(\C#N)C(=O)NCC3CCCO3)c2C)cc1` (centres undefined), the B-score was 3.1 (active).
`C=CCOC(=O)C1=C[C@H](c2ccc(Br)cc2)C[C@H](OCCCCO)O1` showed a B-score of -0.239.
For `COC(C[C@@H](O)[C@H](C)[C@H](O)COCc1ccccc1)OC`, the B-score was -0.281.
For `CC(=O)NC(Cc1ccc(F)cc1)C(=O)O` (centres undefined), the B-score was -0.111.
Work on `C#CCCOC(=O)N1C2=NC(C(=O)OC)=C(C(=O)OC)[C@@H]3N(C)c4ccc(OC)cc4[C@]23C[C@H]1C(=O)OC` yielded a B-score of -0.658.
For `O=S(=O)(c1cccc(S(=O)(=O)N2CCC(n3nnc4ccccc43)CC2)c1)N1CCCCC1`, the B-score was 0.575.
With `O=C(CCN1C(=O)c2ccccc2C1=O)NCCN1CCOCC1` the B-score was -0.649.
`O=C1CC2(CCCC2)Oc2ccc(Cl)cc21` gave a B-score of 0.175.
Compound `COc1ccccc1NC(=O)CSc1nnc(C)n1CC1CCCO1` (centres undefined) has a B-score of -0.675.
For `Cc1ccc(N2CCN(S(=O)(=O)c3ccc(F)cc3)CC2)c(C)c1`, the B-score was 0.000185.
`O=C(Nc1nc2ccc(S(=O)(=O)N3CCCC3)cc2s1)C1CCCO1` (centres undefined) was tested, and the B-score was 2.39 (active).
In the case of `Oc1c(Cl)cc(Cl)c(Cl)c1Cc1c(O)c(Cl)cc(Cl)c1Cl`, the B-score is reported as -5.94 (active).
In the case of `C#CCNC(=O)C1=C[C@@H](c2ccccc2)[C@H](CCCO)[C@@H](OCC)O1`, the B-score is reported as -0.204.
`COc1ccc(C2/C=C\CN(S(=O)(=O)c3cccs3)CC(=O)N2Cc2ccc(F)cc2)cc1` (centres undefined) showed a B-score of 0.769.
`CC(C)NC(=O)NCCCCCCS(C)=O` (centres undefined) was tested, and the B-score was 0.321.
`CCc1ccc2ncc(C(=O)c3ccccc3)c(N3CCOCC3)c2c1` was tested, and the B-score was 2.66 (active).
Compound `Cc1nc(-c2ccc(Cl)cc2)sc1C1(C)CC(c2ccccc2F)=NO1` (centres undefined) has a B-score of -0.519.
In the case of `CCOC(=O)c1sc(NC(=O)c2ccncc2)nc1C`, the B-score is reported as 0.297.
`COC(C[C@@H](O)C[C@@H](O)[C@H](C)OCc1ccccc1)OC` was tested, and the B-score was -0.417.
Compound `O=C(Nc1ccc2oc(-c3ccc4ccccc4c3)nc2c1)c1cccs1` has a B-score of -1.07.
Work on `CC(C)CC(CO)N1CCN(C(=O)c2ccc(Cl)cc2Cl)CCC1=O` (centres undefined) yielded a B-score of -0.933.
In the case of `COc1cc(C2C(C(=O)c3ccc(C)o3)=C(O)C(=O)N2Cc2cccnc2)ccc1O` (centres undefined), the B-score is reported as -0.83.
With `O=C(CCCN1C(=O)c2cccc3cccc(c23)C1=O)N1CCN(Cc2ccc3c(c2)OCO3)CC1` the B-score was 3.8 (active).
In the case of `C1=C(CCNc2ncnc3c2cnn3-c2ccccc2)CCCC1`, the B-score is reported as 1.22.
With `Cc1c(NC(=O)C(C)OC(=O)c2cc3c4ccccc4n(C)c3s2)c(=O)n(-c2ccccc2)n1C` (centres undefined) the B-score was 4.67 (active).
For `COc1ccc(NC(=O)c2ccc(OC)cc2)cc1`, the B-score was -1.02.
With `CCn1c(SCC(=O)Nc2nc3ccc(OC)cc3s2)nnc1-c1ccoc1C` the B-score was 0.56.
Work on `COC(=O)C1=C(C)Nc2ncnn2C1c1cccnc1` (centres undefined) yielded a B-score of 0.0386.
`CCOC(=O)CNC(=O)CSc1nnc(COc2ccc(Cl)cc2)n1CC` showed a B-score of 0.0208.
`Cc1ccc(/C=N/NC(=O)C2=NNC(c3ccccc3)(c3ccccc3)C2)c(O)c1` showed a B-score of -0.164.
